Read-out in experiment [1]: Interleukin-1 alpha (IL1a), IL1A (gene 3552)
Put plainly: BSK_KF3CT_IL1a: BioMAP Diversity Plus: KF3CT Assay for Interleukin-1 alpha (IL1a) Biomarker Activity (AID 2283070). The following applies: primary human keratinocytes with fibroblasts; actives raise or lower the signal. Summed up:
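Readout is IL-1a level by ELISA, compared bidirectionally with DMSO as baseline. Cells: human keratinocytes co-cultured with foreskin fibroblasts, harvested 24 h post-dose.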

Read-out in experiment [2]: TIMP metallopeptidase inhibitor 2 (TIMP2), TIMP2 (gene 7077)
Put plainly: BSK_KF3CT_TIMP2: BioMAP Diversity Plus: KF3CT Assay for TIMP metallopeptidase inhibitor 2 (TIMP2) Biomarker Activity (AID 2283071). Particulars: primary human keratinocytes with fibroblasts; actives raise or lower the signal. Summed up: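 Measurements come from ELISA detection of TIMP-2 at 24 hours in a dosed human keratinocyte and foreskin fibroblast co-culture. DMSO serves as negative control and baseline.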

Read-out in experiment [3]: Transforming growth factor beta 1 (TGFb1), TGFB1 (gene 7040)
In words: BSK_KF3CT_TGFb1: BioMAP Diversity Plus: KF3CT Assay for Transforming growth factor beta 1 (TGFb1) Biomarker Activity (AID 2283072). The following applies: primary human keratinocytes with fibroblasts; actives raise or lower the signal. The procedure, abridged:
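TGF-b1 ELISA on a 24 h dosed co-culture of human keratinocytes and foreskin fibroblasts; cytotoxicity tracked in parallel cultures by SRB staining.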

Read-out in experiment [4]: C-C motif chemokine 2 (Homo sapiens) (UniProt P13500)
Put plainly: BSK_KF3CT_MCP1: BioMAP Diversity Plus: KF3CT Assay for Monocyte Chemoattractant Protein 1 (MCP1/CCL2) Biomarker Activity (AID 2283073). The following applies: primary human keratinocytes with fibroblasts; actives raise or lower the signal. The procedure, abridged: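 Keratinocytes and foreskin fibroblasts were co-cultured, dosed with chemical, and sampled 24 h later. MCP-1 was quantified by ELISA, and the endpoint was analyzed with bidirectional fitting using DMSO as negative control.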

Read-out in experiment [5]: Matrix Metallopeptidase 9 (MMP9), MMP9 (gene 4318)
Put plainly: BSK_KF3CT_MMP9: BioMAP Diversity Plus: KF3CT Assay for Matrix Metallopeptidase 9 (MMP9) Biomarker Activity (AID 2283074).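 As to AC50: MMP9 protein level quantified by ELISA in the co-culture.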 The following applies: primary human keratinocytes with fibroblasts; actives raise or lower the signal. The procedure, abridged: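 Values come from bidirectional fitting relative to DMSO of MMP-9 levels, which were measured by ELISA. Measurements were taken 24 h after chemical dosing of a keratinocyte and foreskin fibroblast co-culture.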

Read-out in experiment [6]: urokinase plasminogen activator (uPA), PLAU (gene 5328)
In words: BSK_KF3CT_uPA: BioMAP Diversity Plus: KF3CT Assay for urokinase plasminogen activator (uPA) Biomarker Activity (AID 2283075). The following applies: primary human keratinocytes with fibroblasts; actives raise or lower the signal. The procedure, abridged: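 Values derive from bidirectional fitting against DMSO controls. Keratinocyte/foreskin fibroblast co-cultures received chemical; 24 h later uPA was detected by ELISA, with SRB total-protein staining in parallel wells for overt cytotoxicity.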

Read-out in experiment [7]: CD40, CD40 (gene 958)
Put plainly: BSK_LPS_CD40: BioMAP Diversity Plus: LPS Assay for CD40 Biomarker Activity (AID 2283076). Particulars: primary human HUVEC with PBMC; actives raise or lower the signal. Summed up: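 CD40 signal, measured by ELISA, is fitted in both directions relative to DMSO vehicle. The system is an LPS-driven human vascular primary co-culture of endothelial cells and PBMC, sampled 24 h after compound addition.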

Read-out in experiment [8]: Interleukin-8 (IL8), CXCL8 (gene 3576)
Put plainly: BSK_LPS_IL8: BioMAP Diversity Plus: LPS Assay for Interleukin-8 (IL8) Biomarker Activity (AID 2283078). The following applies: primary human HUVEC with PBMC; actives raise or lower the signal. Summed up: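 Endothelial cells and PBMC from human donors are co-cultured, treated with chemicals and LPS, then assayed for IL-8 by ELISA after 24 h. Parallel SRB staining (0.1% SRB after 10% TCA fixation, 560 nm) flags cytotoxicity.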

Experiment [9] in a line: BSK_LPS_SRB: Viability Assessment in the BioMAP Diversity Plus: LPS Assay (AID 2283079).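 Also: total protein by sulforhodamine B absorbance as a cytotoxicity measure; measured one day after compound addition; fitted in both directions against DMSO so loss or gain of signal counts.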 Particulars: primary human HUVEC with PBMC. The procedure, abridged: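 Overt cytotoxicity was gauged by sulforhodamine B total-protein staining in a primary human vascular endothelial and mononuclear cell co-culture 24 h post-dosing. Activity was fitted in both directions relative to DMSO.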

Read-out in experiment [10]: Interleukin-1 alpha (IL1a), IL1A (gene 3552)
Put plainly: BSK_LPS_IL1a: BioMAP Diversity Plus: LPS Assay for Interleukin-1 alpha (IL1a) Biomarker Activity (AID 2283080). The following applies: primary human HUVEC with PBMC; actives raise or lower the signal. Summed up: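 Measured: IL-1 alpha via ELISA at 24 h in LPS-activated human umbilical vein endothelium–PBMC co-culture. Baseline: DMSO, bidirectional fitting.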

Read-out in experiment [11]: Monocyte Chemoattractant Protein-1 (MCP1), CCL2 (gene 6347)
Put plainly: BSK_LPS_MCP1: BioMAP Diversity Plus: LPS Assay for Monocyte Chemoattractant Protein-1 (MCP1) Biomarker Activity (AID 2283081). Particulars: primary human HUVEC with PBMC; actives raise or lower the signal. Summed up:
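LPS-stimulated HUVEC/PBMC co-culture; chemical, 24 h; MCP-1 by ELISA; bidirectional fit vs DMSO; cytotoxicity via SRB (0.1% stain, 10% TCA fix, 560 nm) in parallel wells.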

Experiment [12] can be described thus: BSK_LPS_PGE2: BioMAP Diversity Plus: LPS Assay for Prostaglandin E2 (PGE2) Biomarker Activity (AID 2283082). The following applies: primary human HUVEC with PBMC; actives raise or lower the signal. Summed up:
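Primary human endothelial cells and blood mononuclear cells, co-cultured with LPS, receive test chemical; PGE2 ELISA follows at 24 h, with SRB-stained parallel cultures flagging cytotoxicity.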

Read-out in experiment [13]: Macrophage colony-stimulating factor (MCSF), CSF1 (gene 1435)
In words: BSK_LPS_MCSF: BioMAP Diversity Plus: LPS Assay for Macrophage colony-stimulating factor (MCSF) Biomarker Activity (AID 2283083). Particulars: primary human HUVEC with PBMC; actives raise or lower the signal. The procedure, abridged: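 Compound is added to a human vascular primary co-culture of umbilical vein endothelium and blood mononuclear cells. After 24 h, M-CSF is quantified by ELISA. Signal changes are fitted in both directions against DMSO.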

Read-out in experiment [14]: Tissue Factor, F3 (gene 2152)
Put plainly: BSK_LPS_TissueFactor: BioMAP Diversity Plus: LPS Assay for Tissue Factor Biomarker Activity (AID 2283084). Particulars: primary human HUVEC with PBMC; actives raise or lower the signal. The procedure, abridged:
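In this co-culture system of umbilical vein endothelium with PBMC, stimulated with LPS, cell-surface CD142 is detected by ELISA at 24 h. Endpoint values derive from bidirectional fitting, DMSO serving as baseline.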

Read-out in experiment [15]: Vascular cell adhesion molecule 1 (VCAM1), VCAM1 (gene 7412)
Put plainly: BSK_LPS_VCAM1: BioMAP Diversity Plus: LPS Assay for Vascular cell adhesion molecule 1 (VCAM1) Biomarker Activity (AID 2283086). The following applies: primary human HUVEC with PBMC; actives raise or lower the signal. Summed up: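 Measured by ELISA: VCAM-1 in LPS-activated HUVEC/PBMC co-cultures 24 h after treatment. Values reflect bidirectional fitting with DMSO as baseline.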

Read-out in experiment [16]: CD38, CD38 (gene 952)
Put plainly: BSK_SAg_CD38: BioMAP Diversity Plus: SAg Assay for CD38 Biomarker Activity (AID 2283087). The following applies: primary human HUVEC with PBMC; actives raise or lower the signal. The procedure, abridged:
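Measures CD38 on a human endothelial/PBMC co-culture driven by SEB and TSST-1, 24 h after compound exposure, using ELISA with fluorescence detection; DMSO defines baseline for bidirectional curve fitting.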

Read-out in experiment [17]: CD40, CD40 (gene 958)
Put plainly: BSK_SAg_CD40: BioMAP Diversity Plus: SAg Assay for CD40 Biomarker Activity (AID 2283088). Particulars: primary human HUVEC with PBMC; actives raise or lower the signal. Summed up:
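Fluorescence ELISA read-out of CD40 from umbilical vein endothelium plus peripheral blood mononuclear cells, sampled 24 h after dosing. Values come from bidirectional curve fitting with DMSO as baseline.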

Read-out in experiment [18]: CD69, CD69 (gene 969)
In words: BSK_SAg_CD69: BioMAP Diversity Plus: SAg Assay for CD69 Biomarker Activity (AID 2283089). Particulars: primary human HUVEC with PBMC; actives raise or lower the signal. The procedure, abridged: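 HUVEC co-cultured with PBMC were dosed with chemical, and CD69 was measured by ELISA with fluorescence read-out 24 h later. Bidirectional curve fitting used DMSO as negative control and activity baseline.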

Read-out in experiment [19]: E-selectin (Homo sapiens) (UniProt P16581)
In words: BSK_LPS_Eselectin: BioMAP Diversity Plus: LPS Assay for Eselectin Biomarker Activity (AID 2283077). Particulars: primary human HUVEC with PBMC; actives raise or lower the signal. Summed up: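 Signal of E-selectin, detected by ELISA, served as the endpoint; cells were umbilical vein endothelium with PBMC, read 24 h after treatment. DMSO defined baseline, and both increases and decreases were fitted.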

Read-out in experiment [20]: Tumor necrosis factor (Homo sapiens) (UniProt P01375)
Put plainly: BSK_LPS_TNFa: BioMAP Diversity Plus: LPS Assay for Tumour Necrosis Factor alpha (TNFa) Biomarker Activity (AID 2283085). The following applies: primary human HUVEC with PBMC; actives raise or lower the signal. Summed up:
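ELISA-based TNFa endpoint in a human endothelial–PBMC co-culture sampled 24 h post-exposure. Curves were fitted in both directions using DMSO as baseline of activity.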

Activity calls are given as the source filed them. The calls were made as follows: active = hit-call score of the fitted dose curve at least 0.9, where 1 is the maximum; inactive = score below 0.9.

Sequence of Tumor necrosis factor (Homo sapiens) (P01375 whole entry, looked up): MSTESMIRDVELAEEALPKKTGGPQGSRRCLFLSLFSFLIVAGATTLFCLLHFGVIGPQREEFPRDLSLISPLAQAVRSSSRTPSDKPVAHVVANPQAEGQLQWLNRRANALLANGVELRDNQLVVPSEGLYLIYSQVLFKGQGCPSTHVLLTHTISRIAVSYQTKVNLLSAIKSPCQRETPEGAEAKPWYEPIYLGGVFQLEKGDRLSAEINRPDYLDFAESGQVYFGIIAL
Sequence of E-selectin (Homo sapiens) (P16581 whole entry, looked up): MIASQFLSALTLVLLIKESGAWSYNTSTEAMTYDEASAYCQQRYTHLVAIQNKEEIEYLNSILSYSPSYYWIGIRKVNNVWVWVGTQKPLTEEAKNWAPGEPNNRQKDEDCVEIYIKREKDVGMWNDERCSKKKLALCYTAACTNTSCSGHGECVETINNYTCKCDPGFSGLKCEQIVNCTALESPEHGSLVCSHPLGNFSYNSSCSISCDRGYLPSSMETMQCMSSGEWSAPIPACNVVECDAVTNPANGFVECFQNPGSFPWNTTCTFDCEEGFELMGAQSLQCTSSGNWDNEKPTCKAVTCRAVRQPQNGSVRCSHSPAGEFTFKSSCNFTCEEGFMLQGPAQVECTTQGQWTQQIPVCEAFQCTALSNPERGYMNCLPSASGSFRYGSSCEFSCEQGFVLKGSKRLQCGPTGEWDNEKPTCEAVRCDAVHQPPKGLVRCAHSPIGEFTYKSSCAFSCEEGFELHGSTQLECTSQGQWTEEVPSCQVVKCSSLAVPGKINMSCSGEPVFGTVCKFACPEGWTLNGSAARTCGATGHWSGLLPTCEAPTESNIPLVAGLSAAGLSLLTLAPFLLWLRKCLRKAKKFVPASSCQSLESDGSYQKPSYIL

With `CSC(C)(C)C=NO`, the result in experiment [1], in experiment [2], in experiment [3], in [4], in experiment [5] and in experiment [6] was inactive. Also, the result in [7], in experiment [8], in experiment [9], in [10], in experiment [11] and in experiment [12] was inactive. The outcome in experiment [13], in experiment [14], in [15], in [16], in experiment [17] and in [18] was inactive.
As a reminder, the AC50 is the midpoint of the concentration-response curve, whichever way the signal moves. Turning to `CCCCOCCOP(=O)(OCCOCCCC)OCCOCCCC`, the outcome in experiment [1], in experiment [2], in experiment [4], in experiment [6], in [7] and in experiment [19] was inactive. Besides, the result in experiment [8], in experiment [9], in experiment [10], in [11], in experiment [12] and in experiment [14] was inactive. Further, the result in [15], in experiment [16], in [17] and in [18] was inactive. Also, the AC50 in experiment [3] is 16 nM (active); in experiment [5] it was 3970 nM (active).
Consider `COP(N)(=S)OC`, for which the outcome in [1], in experiment [2], in [3], in [4], in experiment [5] and in experiment [6] was inactive. Besides, the outcome in [7], in [8], in experiment [9], in [10], in [11] and in experiment [12] was inactive. In addition, the result in experiment [13], in experiment [14], in experiment [20], in experiment [15], in experiment [16] and in [17] was inactive. Besides, the result in experiment [18] was inactive.

The record behind these values is PubChem BioAssay (EPA / NIEHS).
